From PubChem BioAssay
VP16 counter – Gal4-VP16 reporter inhibition counter-screen | Drosophila S2 Gal4-VP16 UAS-luciferase, luminescence, 20 h | AID 2546 | 310,000 tested, 3.5% active | Potency, µM (top dose mostly 53.6 µM), for inactives: at the top dose activity, negative = inhibition, usual class: inhibitors;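 also: Gal4-VP16 expression switched on by copper sulfate through the metallothionein promoter; potency is read from the fitted curve at half-maximal effect; % is scaled to controls: 0 for no effect and ±100 for the full control effect; nearly all actives have a fitted effect of over 50% in size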
Six1-Eya2 inh – Six1/Eya2 interaction inhibition; Q15475+O00167; AlphaScreen GST-Six1/His-Eya2 binding, biochemical; active compounds read low; activity change, % (concentration not given with the values); 360,000 tested, 0.56% active; in the data active = activity change below about -65%; inconclusive = mostly about -30% to -63%; also: % is scaled to controls: 0 for no effect and ±100 for the full control effect
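Homogeneous AlphaScreen proximity assay pairing GST-Six1 with His-tagged Eya2 (added as 5X mix: 250 nM and 500 nM) in 50 mM Tris pH 8.0, 300 mM NaCl, 1 mM TCEP. Glutathione donor and nickel acceptor beads; 1 h, 37 °C, dark.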
RORgamma inh – inhibitors of mouse ROR gamma transcriptional activity. P51450. 310,000 tested, 5.4% active. Drosophila S2 Gal4-RORgamma UAS-luciferase reporter, 20 h. Potency, µM (highest dose often 53.6 µM), inactives show at the highest dose activity change, negative = inhibition, hits mostly inhibitors; also: potency is read from the fitted curve at half-maximal effect; % is scaled to controls: 0 for no effect and ±100 for the full control effect; nearly all actives have a fitted effect of over 60% in size
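In this cell-based reporter format, copper sulfate (700 uM final) drives Gal4–ROR gamma fusion expression from a metallothionein promoter in Drosophila Schneider cells; compounds preincubated 1 hr, reporter read after 20 hr at ambient temperature.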
MBNL1 CUG block – MBNL1-poly(CUG) RNA binding inhibition; Potency, µM (series often up to 57.5 µM), without a hit: at the top dose activity change, negative = inhibition, most hits filed as inhibitors; TR-FRET MBNL1-His/biotin-(CUG)12 binding, 665/545 ratio; 280,000 tested, 0.036% active; Q9NR56; active = well fitted inhibition curve with a large enough effect in the signal ratio, with a control signal flat, not every such curve was filed as active; inconclusive = small, poorly fitted or top-dose-only effect, or effect the other way, or a change in a side signal; inactive = no such curve, though single readings can be large or run the other way; the % refers to the signal ratio; also: potency is read from the fitted curve at half-maximal effect; % is scaled to controls: 0 for no effect and ±100 for the full control effect
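MBNL1-His + Biotin-(CUG)12, cpd titration 92 nM–58 uM; Tb anti-His Ab 0.055 ng/ul, SA-XL665 5 nM (final); 60 min RT; ratiometric 665/545 nm, Ex 340 nm; normalized to buffer and full-complex controls.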
CtBP-E1A blk – inhibitors of CtBP/E1A interaction | 340,000 tested, 0.49% active | AlphaScreen GST-E1A/His-CtBP binding, 1536-well; active compounds read low | AID 651724 | activity change, % (no concentration beside the values); in the data active = activity change below about -65%; inconclusive = mostly about -30% to -63%; also: % is scaled to controls: 0 for no effect and ±100 for the full control effect
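Homogeneous bead-based format: GST-tagged E1A captured on glutathione donor beads, His-tagged CtBP on nickel acceptor beads; compounds precede bead addition by 2 h at 37 °C.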
CBFb RUNX1 block – blocks binding between human CBF-beta and RUNX1; 230,000 tested, under 10 active; AlphaScreen CBFb-His/RUNX1-biotin binding, biochemical; AID 1477; Potency, µM (highest dose often 59.8 µM), for the others: at the top dose activity, negative = inhibition, hits mostly inhibitors; also: % of control where 0% means no effect
Target sequence (Q01196 whole entry, looked up): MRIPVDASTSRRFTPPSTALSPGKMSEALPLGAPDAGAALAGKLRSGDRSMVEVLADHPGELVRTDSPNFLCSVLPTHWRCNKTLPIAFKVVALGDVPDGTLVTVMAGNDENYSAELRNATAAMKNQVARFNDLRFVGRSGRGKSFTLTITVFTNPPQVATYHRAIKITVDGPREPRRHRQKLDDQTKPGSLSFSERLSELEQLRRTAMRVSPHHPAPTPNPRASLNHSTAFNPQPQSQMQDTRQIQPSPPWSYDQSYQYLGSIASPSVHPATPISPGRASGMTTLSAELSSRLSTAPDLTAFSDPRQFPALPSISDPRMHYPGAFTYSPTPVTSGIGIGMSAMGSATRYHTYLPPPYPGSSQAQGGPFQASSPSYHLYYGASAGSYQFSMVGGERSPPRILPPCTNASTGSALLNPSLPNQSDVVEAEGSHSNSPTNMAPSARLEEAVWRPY
Target sequence (Q13951 whole entry, looked up): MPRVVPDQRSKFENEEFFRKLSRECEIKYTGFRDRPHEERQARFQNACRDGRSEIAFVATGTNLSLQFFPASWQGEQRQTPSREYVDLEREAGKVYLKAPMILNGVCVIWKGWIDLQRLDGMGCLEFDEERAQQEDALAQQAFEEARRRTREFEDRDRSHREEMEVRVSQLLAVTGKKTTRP
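Inhibition was taken as any reduction in AlphaScreen signal from the CBF-beta–RUNX1 pair (His and biotin tags, 30 nM each), measured after compound (15 min) and bead (90 min) incubations at room temperature.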
An asterisk follows results filed as active; ? = inconclusive; / = no result given. The list is not random: actives were taken first. Their share in the collection is about 5.5%. Unless noted, calls follow the shape of the dose curve; as a rule, active = well fitted curve in the direction sought with a large enough effect; inconclusive = small, poorly fitted or top-dose-only effect, or another doubt; inactive = no such curve, though single readings can be large; an effect the other way counts as inactive or inconclusive.

SMILES	VP16 counter	Six1-Eya2 inh	RORgamma inh	MBNL1 CUG block	CtBP-E1A blk	CBFb RUNX1 block
Cc1csc(NC(=O)c2cc3c(s2)CCCCC3)n1	3.98µM*	6.3	2.82µM*	7.9%	-3.6	-1.0%
Cc1nn(CCc2n[nH]c(=S)n2C2CCCCC2)c(C)c1Br	?	0.2	5.62µM*	-1.7%	0.5	2.5%
CNC(=O)CC1C(=O)N(c2ccc(OC)cc2)C(=S)N1NC(=O)c1cccc(F)c1 (configuration not stated)	?	1.3	7.08µM*	32.7%	-5.4	22.1%
Cc1cc(OC(F)F)ccc1NC(=S)NCCc1ccccc1	10µM*	-10.4	7.94µM*	5.3%	-0.2	/
Fc1cccc(Cl)c1CNn1cn[nH]c1=S	2.6%	2.6	?	-12.8%	12.5	17.3%
C/C(=N\NC(=O)c1ccccc1)c1ccc2c(c1)OCO2	?	-1.0	20.1%	5.1%	-1.0	2.2%
CCN(CC)c1ccc(/C=N/NC(=O)c2ccoc2C)c(O)c1	3.55µM*	-27.9	0.501µM*	8.1%	-18.4	-2.9%
COCCCn1c(SCC(=O)NC2CCCCC2)nnc1-c1ccco1	2.9%	8.4	-8.6%	1.4%	-1.1	/
O=C(OCC(=O)N1CCCc2ccccc21)c1cc(S(=O)(=O)N2CCOCC2)ccc1O	/	3.6	/	/	/	/
Cc1ccc(S(=O)(=O)CCC(=O)c2ccc(O)cc2O)cc1	?	7.7	14.1µM*	-9.0%	2.9	1.8%
Cc1noc(-c2ccc(Cl)cc2)c1C(=O)O/N=C(\N)c1ccc(C(C)(C)C)cc1	7.94µM*	-2.5	7.08µM*	-0.3%	-8.9	14.4%
N/C(COc1ccccc1)=N\NC(=O)c1cccnc1Oc1ccccc1	1.41µM*	-3.5	?	-6.0%	0.9	10.7%
CC(=O)N1CCC2(CCN(Cc3cc(C(F)(F)F)cc(C(F)(F)F)c3)CC2)CC1	-5.7%	/	-1.1%	/	/	/
CCOC(=O)/C=C1/SCC(=O)N1CC(=O)Nc1ccccc1OC(F)F	/	-2.3	/	/	1.4	/
N#Cc1nc(NCC2CC2)nc(Nc2ccccc2)n1	2.3%	/	/	/	/	/
CC1(C)CC[C@]2(C(=O)O)C(O)C[C@@]3(C)C(=CCC4[C@@]5(C)CCC(O)C(C)(C)C5CC[C@@]43C)C2C1 (some centres not stated)	-28.8%	/	1.41µM*	/	/	/
CCNC(=S)NNC(=O)c1cc(-c2cccc(C)c2)nc2ccccc12	8.91µM*	-8.5	3.55µM*	-1.6%	2.1	-22.2%
Cc1c(Cl)cccc1NC(=S)NC1CCCC1	5.62µM*	-5.6	4.47µM*	-2.5%	-1.5	/
O=C1C(=O)c2cccnc2-c2ncccc21	/	-83.0*	/	/	-80.3*	/
CN(CC(=O)Nc1cc(Cl)cc(Cl)c1)Cc1cccs1	-21.7%	14.3	16.7%	-12.7%	14.6	/
COc1ccc(-c2coc(CCC(=O)N3CCN(c4cc(C)ccc4C)CC3)n2)cc1	/	-5.8	/	/	-5.0	/
Cc1cccc(NC(=O)CN2C(=O)N/C(=C/c3ccc(C)o3)C2=O)c1	17.8µM*	-16.1	?	2.5%	8.4	1.3%
Cc1noc(NS(=O)(=O)c2ccc(N/C=C\C(=O)c3ccc(Br)cc3)cc2)c1C	-7.6%	-21.5	6.4%	?	/	-21.4%
Cc1nn(C)c(NC(=O)c2ccccc2Cl)c1Br	3.8%	5.5	1.1%	-1.6%	-1.6	/
O=C(NC(=S)N1CCOCC1)C12CC3CCC(CC(C3)C1)C2	6.31µM*	-7.4	4.47µM*	-3.6%	5.6	-2.3%
SMILES	VP16 counter	Six1-Eya2 inh	RORgamma inh	MBNL1 CUG block	CtBP-E1A blk	CBFb RUNX1 block
CCCCCCCCN1C(=O)[C@H](CC(=O)NCCCN2CCCC2=O)C[C@@]2(C(=O)OC)CCCCC=C12	/	0.6	/	/	-3.2	/
Cc1cc(C)c2c(=O)n(CC(=O)Nc3cccc(F)c3)sc2n1	?	-16.1	?	13.0%	2.1	10.4%
O=C(NNc1nc2c(F)cc(F)cc2s1)c1ccccc1	?	1.5	5.01µM*	3.0%	-4.5	6.2%
Cc1nc(SC2CC(=O)N(c3ccccc3)C2=O)n[nH]1 (configuration not stated)	4.47µM*	8.2	4.47µM*	-1.4%	2.9	2.2%
CCOC(=O)c1c(-c2ccc(OC)cc2)csc1/N=C/C1C(=O)CCCC1=O	?	-3.0	3.16µM*	11.7%	-0.9	-4.2%
CCC(=O)N1CCCC(C)(C(=O)NS(=O)(=O)c2ccccc2Cl)C1 (configuration not stated)	/	0.3	/	/	8.8	/
CCN(CC(=O)Nc1ccccc1OC)C(=O)CN1C(=O)NC(C)(c2ccccc2)C1=O (configuration not stated)	/	8.2	/	/	-5.8	/
Cc1ccc(Cc2c(-c3cccc(Br)c3)nc3c(Cl)cc(C(F)(F)F)cn23)cc1	/	-2.3	/	/	0.3	/
COC(=O)c1ccccc1NC(=S)NC(NC(=O)COc1ccccc1)C(Cl)(Cl)Cl (configuration not stated)	?	-9.5	5.62µM*	2.2%	1.6	1.6%
S=c1[nH]ccn1-c1ccccc1Cl	-14.4%	1.5	?	-2.1%	-6.3	2.4%
COc1cc2c(cc1OC)C(C)N(C(=S)Nc1ccccc1)CC2 (configuration not stated)	-14.3%	-5.3	?	-3.8%	-1.4	-0.6%
Cc1cc(Br)cn2c(CC(C)(C)C)c(-c3cccc(Cl)c3)nc12	/	2.6	/	/	4.7	/
Cc1cccc(C2(c3cccc(C)c3)CC2C(=O)Nc2ccc([N+](=O)[O-])cc2O)c1 (configuration not stated)	11.2µM*	0.0	-104.2%	/	-14.0	?
COc1ccccc1N(CC(=O)N1CCOCC1)S(C)(=O)=O	-18.6%	-3.0	?	1.2%	5.0	/
CCCc1cc(C(=O)Cc2ccc(F)cc2)c(O)cc1O	?	0.8	11.2µM*	-11.8%	0.0	3.0%
O=[N+]([O-])c1cccc2nc3ccccc3c(NCCCn3ccnc3[N+](=O)[O-])c12	/	-28.2	/	/	?	/
N#Cc1c(SCC(=O)Nc2ccc(C(F)(F)F)cc2)sc2c(O)cc(=O)[nH]c12	-1.1%	-2.5	?	32.7%	-4.6	/
Cc1ccc(CCC(=O)Nc2ccc(C)c(C)c2)o1	-2.3%	-5.2	13.4%	-0.6%	0.6	/
